Targets with a hit are over-represented here; the source holds about 7,900 in all. About 0.6% of all pairs of compound and target were hits.
How the values were obtained:
Experiment in all cases: log2 fold change, soluble protein after heating vs DMSO (PISA); higher = thermal stabilisation; K562 cells, 10 uM, 30 min; active = over 0.2 and 3.5 SD of the protein, either way, in both replicates (recomputed)
[1] = compound: CC[C@@H]1C(=O)N(C)c2cnc(Nc3ccc(C(=O)NC4CCN(C)CC4)cc3OC)nc2N1C1CCCC1
Procedure, shortened: (§1)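 Soluble protein was defined as the supernatant after 21,000xg for 90 min. It came from K562 cells at 2×10^6 cells/mL given 10 μM compound for 30 min, heated in aliquots for 3 min across 48°C-58°C, pooled, and extracted in PBS with 0.5% NP-40 at 4°C, and was quantified by TMTpro 16plex LC-MS/MS with equalised channel sums. Thermal stability against control samples, from duplicates, is reported as log2 fold change.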

volasertib = compound: CC[C@@H]1C(=O)N(C)c2cnc(Nc3ccc(C(=O)N[C@H]4CC[C@H](N5CCN(CC6CC6)CC5)CC4)cc3OC)nc2N1C(C)C [volasertib]
Procedure, shortened: as §1

[2] = compound: CC[C@H](C)N1C=C(C2=C(C=C(C=C21)C3=CN=C(C=C3)N4CCNCC4)C(=O)NCC5=C(C=C(NC5=O)C)C)C
Procedure, shortened: as §1

epoxomicin = compound: CC[C@H](C)[C@@H](C(=O)N[C@@H]([C@@H](C)O)C(=O)N[C@@H](CC(C)C)C(=O)[C@]1(CO1)C)NC(=O)[C@H]([C@@H](C)CC)N(C)C(=O)C [epoxomicin]
Procedure, shortened: as §1

[3] = compound: CCn1cc(-c2ccnc3[nH]c(-c4cccc(CN(C)C)c4)cc23)c(-c2ccc(NC(=O)N(C)C)cc2)n1
Procedure, shortened: as §1

[4] = compound: CN(C)CC(=O)Nc1ccc2[nH]c(=O)c3ccccc3c2c1
Procedure, shortened: as §1

[5] = compound: CN1C2=C(C3=C1C(=O)N(N=C3)CC4=CC(=CC=C4)N)SC(=C2)S(=O)C
Procedure, shortened: as §1

[6] = compound: CN1CCC(CNc2ccc3ncc(-c4cccc(OC(F)(F)F)c4)n3n2)CC1
Procedure, shortened: as §1

saracatinib = compound: CN1CCN(CCOc2cc(OC3CCOCC3)c3c(Nc4c(Cl)ccc5c4OCO5)ncnc3c2)CC1 [saracatinib]
Procedure, shortened: as §1

sotrastaurin = compound: CN1CCN(c2nc(C3=C(c4c[nH]c5ccccc45)C(=O)NC3=O)c3ccccc3n2)CC1 [sotrastaurin]
Procedure, shortened: as §1

alvocidib = compound: CN1CC[C@H](c2c(O)cc(O)c3c(=O)cc(-c4ccccc4Cl)oc23)[C@H](O)C1 [alvocidib]
Procedure, shortened: as §1

Tubastatin A = compound: CN1CCc2c(c3ccccc3n2Cc2ccc(C(=O)NO)cc2)C1 [Tubastatin A]
Procedure, shortened: as §1

defactinib = compound: CNC(=O)c1ccc(Nc2ncc(C(F)(F)F)c(NCc3nccnc3N(C)S(C)(=O)=O)n2)cc1 [defactinib]
Procedure, shortened: as §1

rucaparib = compound: CNCc1ccc(-c2[nH]c3cc(F)cc4c3c2CCNC4=O)cc1 [rucaparib]
Procedure, shortened: as §1

[7] = compound: CNc1nc(-c2ccc3c(N)n[nH]c3c2)cc(N2C[C@@H](C(=O)NC3CCCCC3)CC[C@H]2C)n1
Procedure, shortened: as §1

encorafenib = compound: COC(=O)N[C@@H](C)CNc1nccc(-c2cn(C(C)C)nc2-c2cc(Cl)cc(NS(C)(=O)=O)c2F)n1 [encorafenib]
Procedure, shortened: as §1

[8] = compound: COC(=O)[C@H](CCSC)NC(=O)C1=C(C=C(C=C1)NC[C@H](CS)N)C2=CC=CC=C2
Procedure, shortened: as §1

[9] = compound: CCn1c(C(=O)N(C2CC2)C2CC2)cc2c3c(ncn3C)c(Nc3cc(C)n(C)n3)nc21
Procedure, shortened: as §1

[10] = compound: CNC(=O)C1=CC=CC=C1NC2=NC(=NC=C2Cl)NC3=C(C=C(C=C3)N4CCOCC4)OC
Procedure, shortened: as §1

rosiglitazone = compound: CN(CCOC1=CC=C(C=C1)C[C@H]2C(=O)NC(=O)S2)C3=CC=CC=N3 (racemic) [rosiglitazone]
Procedure, shortened: as §1

Measured: log2 fold change

CASP9 (UniProt P55211)
inactive: [1] -0.083 | [2] 0.008 | epoxomicin 0.054 | [3] 0.035 | [4] 0.048 | [5] 0.001 | [6] -0.188 | saracatinib -0.206 | sotrastaurin -0.25 | alvocidib -0.136 | Tubastatin A 0.098 | defactinib -0.165 | rucaparib 0.161 | [7] -0.051 | encorafenib 0.012 | [8] -0.035
active: volasertib -0.629

CHPT1 (UniProt Q8WUD6)
Sequence of UniProt Q8WUD6 (Q8WUD6 whole entry, looked up): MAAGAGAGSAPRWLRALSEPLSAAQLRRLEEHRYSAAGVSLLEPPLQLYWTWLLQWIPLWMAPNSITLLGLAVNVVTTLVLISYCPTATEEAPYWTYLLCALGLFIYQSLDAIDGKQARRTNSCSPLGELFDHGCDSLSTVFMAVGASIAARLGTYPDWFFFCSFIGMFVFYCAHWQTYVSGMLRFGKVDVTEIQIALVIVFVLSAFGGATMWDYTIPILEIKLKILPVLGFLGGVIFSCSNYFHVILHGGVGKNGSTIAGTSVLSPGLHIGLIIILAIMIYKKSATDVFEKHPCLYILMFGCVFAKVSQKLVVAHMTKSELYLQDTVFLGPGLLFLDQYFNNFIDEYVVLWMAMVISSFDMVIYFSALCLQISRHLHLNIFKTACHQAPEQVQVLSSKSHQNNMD
active: [6] -0.79
inactive: [1] -0.324 | volasertib -0.228 | [2] 0.119 | epoxomicin -0.176 | [3] -0.042 | [5] 0.047 | saracatinib -0.066 | sotrastaurin -0.016 | alvocidib -0.118 | Tubastatin A -0.08 | rucaparib -0.069 | [7] 0.034 | encorafenib 0.103

C19orf54 (UniProt Q5BKX5)
Sequence of UniProt Q5BKX5 (Q5BKX5 whole entry, looked up): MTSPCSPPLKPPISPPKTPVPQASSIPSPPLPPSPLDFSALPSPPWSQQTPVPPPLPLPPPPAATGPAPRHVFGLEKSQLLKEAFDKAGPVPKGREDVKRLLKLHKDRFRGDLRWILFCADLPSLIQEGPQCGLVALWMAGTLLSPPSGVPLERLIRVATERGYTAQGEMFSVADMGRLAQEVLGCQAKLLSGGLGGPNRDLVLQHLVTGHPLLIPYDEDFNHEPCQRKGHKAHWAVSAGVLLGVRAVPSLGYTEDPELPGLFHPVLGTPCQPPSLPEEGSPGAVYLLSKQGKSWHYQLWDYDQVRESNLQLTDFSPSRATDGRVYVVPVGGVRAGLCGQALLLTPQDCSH
inactive: [1] 0.054 | volasertib -0.06 | epoxomicin 0.094 | [9] -0.152 | [3] 0.056 | [4] 0.036 | [5] -0.177 | [6] -0.141 | saracatinib 0.049 | sotrastaurin -0.221 | alvocidib 0.178 | Tubastatin A 0.092 | [10] 0.002 | defactinib -0.136 | rucaparib 0.255 | [7] -0.108 | encorafenib 0.005 | [8] -0.031

CNOT4 isoform 9 (UniProt O95628)
inactive: [1] 0.198 | volasertib -0.006 | [2] -0.046 | [9] 0.017 | [3] -0.095 | [4] 0.046 | rosiglitazone -0.022 | [5] -0.105 | [6] 0.072 | saracatinib 0.077 | alvocidib 0 | Tubastatin A -0.027 | [10] 0.187 | defactinib -0.129 | rucaparib -0.057 | [7] -0.021 | encorafenib -0.05 | [8] 0.038

CCDC167 (UniProt Q9P0B6)
Sequence of UniProt Q9P0B6 (Q9P0B6 whole entry, looked up): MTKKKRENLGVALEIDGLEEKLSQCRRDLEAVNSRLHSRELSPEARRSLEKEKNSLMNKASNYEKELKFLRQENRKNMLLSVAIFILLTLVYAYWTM
inactive: [1] 0.069 | volasertib -0.12 | [2] -0.029 | epoxomicin 0.019 | [9] -0.011 | [3] 0.13 | rosiglitazone -0.084 | [5] -0.095 | [6] 0.033 | saracatinib -0.05 | sotrastaurin -0.018 | alvocidib 0.061 | Tubastatin A -0.063 | [10] -0.006 | rucaparib 0.021 | [7] 0.104 | encorafenib -0.037

CKS2 (UniProt P33552)
Sequence of UniProt P33552 (P33552 whole entry, looked up): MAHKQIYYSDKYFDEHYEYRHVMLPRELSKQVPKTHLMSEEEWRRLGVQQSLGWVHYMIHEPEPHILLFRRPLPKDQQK
inactive: [1] 0.01 | volasertib -0.044 | [2] 0.029 | [3] -0.23 | rosiglitazone 0.028 | [5] 0.023 | saracatinib -0.044 | Tubastatin A 0.031 | rucaparib 0.025 | [7] -0.101 | encorafenib 0.078
active: [6] 0.594

CNRIP1 (UniProt Q96F85)
inactive: volasertib 0.306 | [2] -0.269 | epoxomicin -0.043 | [9] -0.136 | [10] 0.053

CA1 (UniProt E5RIF9)
inactive: epoxomicin 0.132 | [4] -0.037 | rosiglitazone -0.083 | [5] -0.056 | saracatinib 0.272 | Tubastatin A -0.178 | defactinib -0.09 | [7] 0.093 | [8] -0.129

CLPTM1L (UniProt G5E9Z2)
inactive: [2] -0.055 | epoxomicin 0.247 | [3] 0.116 | [4] 0.117 | rosiglitazone 0.189 | [6] 0.052 | sotrastaurin -0.288 | alvocidib 0.051 | Tubastatin A -0.109 | defactinib 0.002 | [8] -0.029

CD84 (UniProt Q9UIB8)
active: [7] 0.56
inactive: epoxomicin -0.009 | [9] 0.111 | [5] -0.077 | saracatinib -0.012 | sotrastaurin -0.144 | alvocidib -0.111 | Tubastatin A -0.039 | [10] -0.119

CENPE (UniProt Q02224)
inactive: volasertib 0.137 | [9] -0.079 | [3] -0.039 | [4] -0.061 | rosiglitazone 0.03 | [5] -0.255 | [6] 0.192 | saracatinib 0.318 | sotrastaurin -0.19 | alvocidib -0.385 | Tubastatin A 0.091 | [10] -0.277 | defactinib -0.056 | [7] 0.399 | [8] 0.198

CS (UniProt F8VU34)
inactive: [1] -0.093 | rosiglitazone 0.221 | rucaparib 0.268 | encorafenib 0.158

CSNK1D (UniProt P48730)
Sequence of UniProt P48730 (P48730 whole entry, looked up): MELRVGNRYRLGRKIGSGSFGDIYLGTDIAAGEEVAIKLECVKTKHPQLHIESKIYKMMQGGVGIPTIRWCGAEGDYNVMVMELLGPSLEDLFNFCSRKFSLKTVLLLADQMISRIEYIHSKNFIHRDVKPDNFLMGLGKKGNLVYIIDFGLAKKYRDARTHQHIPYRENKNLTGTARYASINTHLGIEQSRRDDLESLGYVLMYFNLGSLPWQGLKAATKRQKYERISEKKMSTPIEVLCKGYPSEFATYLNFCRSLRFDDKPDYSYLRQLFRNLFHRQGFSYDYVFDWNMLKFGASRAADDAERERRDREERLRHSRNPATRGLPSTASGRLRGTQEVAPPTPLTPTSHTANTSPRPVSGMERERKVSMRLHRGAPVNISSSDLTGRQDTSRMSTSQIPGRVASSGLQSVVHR
inactive: volasertib -0.133 | [2] 0 | epoxomicin 0.026 | [9] -0.088 | [4] -0.019 | rosiglitazone -0.062 | [5] 0.15 | [6] 0.315 | saracatinib -0.047 | sotrastaurin -0.038 | alvocidib 0.063 | Tubastatin A 0.039 | [10] 0.111 | defactinib 0.045 | rucaparib 0.032 | [7] -0.038 | encorafenib 0.06 | [8] -0.012

CCNC (UniProt P24863)
Sequence of UniProt P24863 (P24863 whole entry, looked up): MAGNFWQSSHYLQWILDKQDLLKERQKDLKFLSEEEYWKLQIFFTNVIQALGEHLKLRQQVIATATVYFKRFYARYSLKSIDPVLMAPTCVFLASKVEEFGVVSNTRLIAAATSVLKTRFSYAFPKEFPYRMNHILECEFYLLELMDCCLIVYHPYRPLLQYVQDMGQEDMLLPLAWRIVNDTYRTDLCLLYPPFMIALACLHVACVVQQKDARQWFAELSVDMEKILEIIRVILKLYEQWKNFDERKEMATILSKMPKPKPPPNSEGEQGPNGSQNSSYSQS
inactive: epoxomicin 0.035 | [9] 0.031 | [3] -0.178 | [4] -0.011 | rosiglitazone -0.022 | [5] 0.032 | saracatinib 0.057 | sotrastaurin -0.057 | [10] 0.008 | defactinib -0.047 | [7] -0.028 | [8] 0.001
active: [6] 0.4 | alvocidib 0.6

C9orf72 (UniProt Q96LT7)
Sequence of UniProt Q96LT7 (Q96LT7 whole entry, looked up): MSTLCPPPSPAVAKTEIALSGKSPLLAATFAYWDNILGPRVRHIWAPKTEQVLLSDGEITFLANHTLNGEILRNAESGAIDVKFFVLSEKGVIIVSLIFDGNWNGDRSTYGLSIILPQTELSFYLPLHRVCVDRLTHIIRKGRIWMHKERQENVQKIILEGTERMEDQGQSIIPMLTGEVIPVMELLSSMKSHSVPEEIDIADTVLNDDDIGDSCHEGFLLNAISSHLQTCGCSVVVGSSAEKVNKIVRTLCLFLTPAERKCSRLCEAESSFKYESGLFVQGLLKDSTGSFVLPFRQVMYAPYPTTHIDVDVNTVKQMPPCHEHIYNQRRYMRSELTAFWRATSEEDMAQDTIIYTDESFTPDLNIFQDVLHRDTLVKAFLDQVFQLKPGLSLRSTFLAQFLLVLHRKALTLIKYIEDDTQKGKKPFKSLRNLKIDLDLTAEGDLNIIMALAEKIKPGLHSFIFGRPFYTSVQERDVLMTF
inactive: volasertib -0.089 | [2] 0.062 | epoxomicin -0.008 | [9] 0.003 | [3] 0.226 | [4] 0.075 | rosiglitazone -0.033 | [5] -0.094 | [6] 0.209 | saracatinib 0.071 | sotrastaurin 0.129 | alvocidib -0.04 | Tubastatin A -0.126 | [10] -0.071 | defactinib -0.056 | [7] -0.021 | [8] 0

CCDC187, A0A1W2PQX5
inactive: [2] 0.012 | epoxomicin 0.085 | [3] -0.03 | [6] -0.029

COG2 (UniProt Q14746)
Sequence of UniProt Q14746 (Q14746 whole entry, looked up): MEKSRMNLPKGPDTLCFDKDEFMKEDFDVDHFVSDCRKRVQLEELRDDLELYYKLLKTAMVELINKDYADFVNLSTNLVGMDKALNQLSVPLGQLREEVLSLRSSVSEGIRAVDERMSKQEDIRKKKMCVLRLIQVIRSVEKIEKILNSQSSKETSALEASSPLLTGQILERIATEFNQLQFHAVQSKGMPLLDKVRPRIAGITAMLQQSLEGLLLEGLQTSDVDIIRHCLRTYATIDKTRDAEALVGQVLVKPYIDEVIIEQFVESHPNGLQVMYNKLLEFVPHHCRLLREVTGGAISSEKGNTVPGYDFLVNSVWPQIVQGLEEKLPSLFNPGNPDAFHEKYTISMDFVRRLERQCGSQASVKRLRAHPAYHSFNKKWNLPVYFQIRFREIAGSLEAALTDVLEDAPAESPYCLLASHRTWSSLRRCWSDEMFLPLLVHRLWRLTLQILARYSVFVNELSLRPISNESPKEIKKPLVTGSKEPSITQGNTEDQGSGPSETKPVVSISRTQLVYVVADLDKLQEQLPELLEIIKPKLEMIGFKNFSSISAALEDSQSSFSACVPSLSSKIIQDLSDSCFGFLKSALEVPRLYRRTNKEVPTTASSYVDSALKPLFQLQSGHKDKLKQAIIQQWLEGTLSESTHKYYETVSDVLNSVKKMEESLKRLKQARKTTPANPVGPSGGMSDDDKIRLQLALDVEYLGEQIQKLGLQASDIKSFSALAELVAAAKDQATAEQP
inactive: [1] -0.173 | [2] -0.357 | epoxomicin 0.008 | [9] 0.076 | [5] 0.302 | saracatinib 0.001 | sotrastaurin -0.32 | alvocidib 0.137 | Tubastatin A -0.08 | [10] -0.135 | rucaparib -0.272 | [7] -0.085 | encorafenib 0.007

CASK (UniProt O14936)
inactive: [9] -0.086 | [5] 0.014 | saracatinib -0.068 | [10] -0.064 | [7] -0.009

CLCN5 isoform 2 (UniProt P51795)
Sequence of UniProt P51795 (P51795 whole entry, looked up): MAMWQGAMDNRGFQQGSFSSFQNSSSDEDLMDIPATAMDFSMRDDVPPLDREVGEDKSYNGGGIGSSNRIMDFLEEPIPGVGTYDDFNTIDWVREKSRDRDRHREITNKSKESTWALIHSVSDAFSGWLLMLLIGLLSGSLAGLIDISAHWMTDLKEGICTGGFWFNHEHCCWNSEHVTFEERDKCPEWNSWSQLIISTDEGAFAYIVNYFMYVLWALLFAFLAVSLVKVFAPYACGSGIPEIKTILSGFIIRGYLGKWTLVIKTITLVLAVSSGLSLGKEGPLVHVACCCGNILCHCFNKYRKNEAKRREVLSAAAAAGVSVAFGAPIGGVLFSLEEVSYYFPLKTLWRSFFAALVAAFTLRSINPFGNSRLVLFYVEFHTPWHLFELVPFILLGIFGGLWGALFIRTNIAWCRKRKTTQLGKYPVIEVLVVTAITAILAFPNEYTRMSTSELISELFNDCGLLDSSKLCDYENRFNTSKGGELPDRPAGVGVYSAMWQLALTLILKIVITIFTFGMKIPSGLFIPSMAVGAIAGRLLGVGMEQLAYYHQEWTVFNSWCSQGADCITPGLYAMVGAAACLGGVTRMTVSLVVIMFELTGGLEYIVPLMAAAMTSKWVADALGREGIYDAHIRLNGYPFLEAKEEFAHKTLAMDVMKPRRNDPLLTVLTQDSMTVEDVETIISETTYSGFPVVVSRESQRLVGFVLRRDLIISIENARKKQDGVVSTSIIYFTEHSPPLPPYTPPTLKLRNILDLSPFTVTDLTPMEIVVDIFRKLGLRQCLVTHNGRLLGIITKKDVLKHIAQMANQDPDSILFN
inactive: [1] -0.299 | [2] 0.151 | [9] 0.002 | [3] 0.172 | [4] 0.046 | [5] 0.098 | [6] -0.267 | saracatinib -0.001 | alvocidib -0.032 | Tubastatin A -0.006 | [10] 0.009 | defactinib -0.033 | rucaparib 0.097 | [7] -0.116 | encorafenib 0.075 | [8] -0.025

CD68 (UniProt P34810)
Sequence of UniProt P34810 (P34810 whole entry, looked up): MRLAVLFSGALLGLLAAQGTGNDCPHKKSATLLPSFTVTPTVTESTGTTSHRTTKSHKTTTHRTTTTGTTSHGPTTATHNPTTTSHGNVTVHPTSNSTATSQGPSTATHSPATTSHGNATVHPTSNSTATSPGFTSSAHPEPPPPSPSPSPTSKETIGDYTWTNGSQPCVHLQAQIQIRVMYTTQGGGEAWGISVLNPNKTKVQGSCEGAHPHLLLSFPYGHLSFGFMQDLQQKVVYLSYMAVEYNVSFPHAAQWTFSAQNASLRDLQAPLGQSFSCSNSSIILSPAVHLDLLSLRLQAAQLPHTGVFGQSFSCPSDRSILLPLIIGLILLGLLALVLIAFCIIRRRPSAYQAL
inactive: [9] 0.091 | rosiglitazone 0.104 | sotrastaurin -0.031 | [10] 0.043

COMMD3-BMI1 (UniProt R4GMX3)
inactive: volasertib 0.038 | [2] 0.062 | epoxomicin 0.026 | [3] 0.006 | [6] -0.105 | sotrastaurin -0.024 | alvocidib 0.05 | Tubastatin A -0.074

CRTC3 (UniProt Q6UUV7)
Sequence of UniProt Q6UUV7 (Q6UUV7 whole entry, looked up): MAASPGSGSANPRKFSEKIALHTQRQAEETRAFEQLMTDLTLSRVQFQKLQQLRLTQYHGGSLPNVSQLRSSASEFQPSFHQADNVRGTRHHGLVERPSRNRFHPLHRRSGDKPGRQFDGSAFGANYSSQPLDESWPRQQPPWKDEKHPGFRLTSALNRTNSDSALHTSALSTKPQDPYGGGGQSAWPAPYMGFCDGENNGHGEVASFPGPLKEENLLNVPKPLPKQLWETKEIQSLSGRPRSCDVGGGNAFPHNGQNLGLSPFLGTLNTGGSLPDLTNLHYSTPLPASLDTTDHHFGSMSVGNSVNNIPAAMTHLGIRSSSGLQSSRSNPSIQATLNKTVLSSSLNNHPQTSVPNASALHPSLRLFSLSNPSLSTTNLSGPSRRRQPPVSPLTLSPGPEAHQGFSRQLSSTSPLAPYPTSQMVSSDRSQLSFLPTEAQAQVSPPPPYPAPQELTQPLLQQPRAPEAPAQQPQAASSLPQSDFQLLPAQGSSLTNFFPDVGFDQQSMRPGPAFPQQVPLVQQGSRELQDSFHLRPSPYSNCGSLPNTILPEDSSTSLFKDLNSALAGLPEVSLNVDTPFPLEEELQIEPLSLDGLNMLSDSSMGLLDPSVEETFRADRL
inactive: volasertib 0.051 | epoxomicin 0.094 | [4] -0.117 | rosiglitazone 0.148 | sotrastaurin 0.044 | alvocidib -0.051 | Tubastatin A -0.109 | defactinib 0.025 | [8] -0.06

C5orf30 (UniProt Q96GV9)
Sequence of UniProt Q96GV9 (Q96GV9 whole entry, looked up): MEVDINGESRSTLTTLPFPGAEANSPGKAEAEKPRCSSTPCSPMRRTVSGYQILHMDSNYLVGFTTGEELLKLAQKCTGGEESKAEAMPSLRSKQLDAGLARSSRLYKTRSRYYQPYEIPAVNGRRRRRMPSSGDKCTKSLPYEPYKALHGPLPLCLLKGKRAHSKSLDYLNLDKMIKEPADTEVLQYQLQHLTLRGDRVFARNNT
inactive: volasertib 0.001 | epoxomicin 0.165 | Tubastatin A 0.502

CRYM-AS1 (UniProt A6NIL9)
active: [6] -0.714
inactive: [1] -0.04 | [2] 0.233 | epoxomicin -0.107 | [9] 0.104 | [3] -0.029 | [4] 0.089 | rosiglitazone -0.068 | [5] 0.04 | saracatinib -0.092 | sotrastaurin -0.041 | alvocidib 0.063 | Tubastatin A 0.119 | [10] -0.347 | defactinib -0.065 | rucaparib -0.356 | [7] 0.103 | encorafenib 0.024 | [8] -0.078

CEP128 (UniProt Q6ZU80)
inactive: [1] -0.009 | volasertib -0.09 | [4] -0.11 | rosiglitazone 0.049 | [5] 0.039 | saracatinib -0.092 | sotrastaurin -0.022 | alvocidib 0.033 | Tubastatin A 0.024 | defactinib 0.027 | rucaparib -0.306 | [7] -0.22 | encorafenib 0.061 | [8] 0.044

C22orf39 (UniProt Q6P5X5)
inactive: volasertib 0.134 | [2] -0.042 | epoxomicin 0.081 | [9] -0.08 | rosiglitazone -0.119 | [5] 0.043 | saracatinib 0.076 | sotrastaurin -0.028 | alvocidib 0.013 | Tubastatin A -0.013 | [10] 0.129 | [7] 0.056

Reference: the supplement of paper PMC10849652
